In publication PMC4552634, “A New Set of Chemical Starting Points with Plasmodium falciparum Transmission-Blocking Potential for Antimalarial Drug Discovery” (PLoS ONE, 2015):
In all, about 13,000 compounds went through this assay and about 3,200 (25%) showed an effect of 50% or more. This is one part of the list.

What follows are compounds tested on P. falciparum stage V gametocytes. Details: 48 h, 5 µM; inhibitor.
Design: BacTiter-Glo ATP luminescence viability of purified stage V gametocytes in 384-well plates, per cent inhibition versus DMSO

| Structure (SMILES) | % Inhibition [%] |
| --- | --- |
| CCNC(=O)Nc1ccc(N(C)c2ccnc(NC3CC3)n2)cc1 [TCMDC-138763] | 40.84 |
| C=Cc1sc(CNCCCNc2cc(=O)c3ccccc3[nH]2)c(C)c1Br [TCMDC-141064] | -9.308 |
| O=C(Nc1cccc(-c2cccc(-c3nc4ccc(C(F)(F)F)cc4[nH]3)c2)c1)c1cccnc1Cl [TCMDC-136838] | -52.15 |
| O=C(NC1CC1)c1ccc(N2CCN(Cc3ccc(Cl)cc3)CC2)nc1 [TCMDC-134579] | -1.025 |
| O=C(c1cccc(Cl)c1)N1CCN(c2ccc([N+](=O)[O-])c(NC3CC3)c2)CC1 [TCMDC-125827] | 67.12 |
| CC1(C)N=C(N)N=C(N)N1OCCOc1ccc2ccccc2c1 [TCMDC-131609] | -8.756 |
| N#Cc1ccc(CN2CCC(Oc3ccc(NC(=O)c4ccsc4)cc3Cl)C2)cc1 (stereo not shown) [TCMDC-133961] | 27.45 |
| CCCCNCc1ccc(-c2nc(CN(CCCn3ccnc3)C(=O)C3COc4ccccc4O3)cs2)cc1 (stereo not shown) [TCMDC-141702] | 64.34 |
| CC(C)c1ccc(NC(=O)NC2CCN(CCCCCN(C)C(=O)/C=C/c3ccc(Cl)c(Cl)c3)C2)cc1 (stereo not shown) [TCMDC-139530] | -5.21 |
| N=C(N)c1ccc(Nc2nc(Nc3ccc(-c4ccccc4)cc3)ncc2[N+](=O)[O-])cc1 [TCMDC-136145] | 99.81 |
| CC(C)COc1ccc(Cl)cc1Cc1ccc(-c2nc3ccc(CCN(C)C)cc3[nH]2)o1 [TCMDC-136891] | 30.85 |
| COc1cccc(NC(=O)c2cc([N+](=O)[O-])ccc2NC(=O)CN2CCc3ccccc3C2)c1 [TCMDC-123678] | 69.57 |
| CCS(=O)(=O)c1ccc(/C(=N/OC)c2ccc[nH]2)cc1 [TCMDC-139022] | -5.005 |
| CC(C)N(CCOc1ccc2c(c1)N(C(=O)Nc1ccc(Cl)c(Cl)c1)CC2)C(C)C [TCMDC-140254] | 8.096 |
| CCCC(=O)Nc1ccc(OCCCN(Cc2ccccc2F)c2ccc(C#N)c(C(F)(F)F)c2)cc1 [TCMDC-135449] | 24.41 |
| NC(N)=Nc1ccc(OCCCCCOc2ccc(N=C(N)N)c(Cl)c2)cc1Cl [TCMDC-137577] | 34.57 |
| Cc1c(CNCCCNc2nc3ccccc3[nH]2)sc(C(F)F)c1Br [TCMDC-141323] | 13.37 |
| OCC1CCN(Cc2ccc(-c3ccc(-c4nc5ccc(F)cc5[nH]4)s3)cc2)CC1 [TCMDC-133127] | -4.488 |
